Test results: PubChem BioAssay AID1159580 (chemical genetic matrix, 2015)
Where “and” joins values, the source holds several entries; their conditions need not be identical. Equal values may be shown once. About 2,000 (36%) of roughly 5,500 compounds were called active. Roughly 18% stayed inconclusive and do not appear here. Cut-off read from the data, not from the text of the source: active = normalized growth mostly below about 0.91 (no sharp cut-off); inconclusive = no clear call, values can overlap the other calls; inactive = mostly above about 0.92. The list shows a part of the results.

Assay: chemical genetic growth profiling, strain panel (AID 1159580);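 note: tested at 20 µM; growth read once vehicle control cultures reached saturation at 30 °C; 1 = growth at the plate median or of vehicle wells; lower values mean less growth of the strain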
Conditions: S. cerevisiae deletion strains, growth OD

Measured: normalized growth

CC(C)NCC(O)c1cc(O)cc(O)c1 (stereo not drawn)
inactive: locus YAL013W, strain DEP1, hits give low values 1.03 | locus YAL021C, strain ccr4, hits give low values 0.974 | locus YAL026C, strain drs2, hits give low values 1 | locus YAL030W, strain snc1, hits give low values 0.994 | locus YAL040C, strain CLN3, hits give low values 1.02 | locus YBL061C, strain skt5, hits give low values 0.991 | locus YBR009C, strain hhf1, hits give low values 1.01 | locus YBR021W, strain FUR4, hits give low values 1.02 | locus YBR023C, strain chs3, hits give low values 0.984 | locus YBR171W, strain sec66, hits give low values 0.998 | locus YBR229C, strain ROT2, hits give low values 1 | locus YBR231C, strain swc5, hits give low values 0.993 | locus YBR279W, strain paf1, hits give low values 0.992 | locus YCL011C, strain gbp2, hits give low values 0.982 | locus YCL016C, strain dcc1, hits give low values 0.976 | locus YCL029C, strain bik1, hits give low values 0.983 | locus YCL061C, strain MRC1 (second series), hits give low values 1.01 | locus YCL061C, strain MRC1, hits give low values 0.991 | locus YCL069W, strain vba3, hits give low values 0.992 | locus YCR088W, strain abp1, hits give low values 0.994 | locus YDL005C, strain med2, hits give low values 1 | locus YDL035C, strain GPR1, hits give low values 1.01 | locus YDL040C, strain nat1, hits give low values 0.994 | locus YDL074C, strain BRE1, hits give low values 1.01 | locus YDL101C, strain DUN1, hits give low values 1 | locus YDL134C, strain PPH21, hits give low values 1.01 | locus YDL185W, strain tfp1, hits give low values 0.964 | locus YDL192W, strain arf1, hits give low values 0.984 | locus YDR001C, strain nth1, hits give low values 0.983 | locus YDR069C, strain doa4, hits give low values 1.01 | locus YDR101C, strain arx1, hits give low values 1.02 | locus YDR137W, strain rgp1, hits give low values 0.977 | locus YDR150W, strain NUM1, hits give low values 0.996 | locus YDR159W, strain sac3, hits give low values 1.03 | locus YDR162C, strain NBP2, hits give low values 1.01 | locus YDR195W, strain ref2 0.982 | locus YDR297W, strain sur2, hits give low values 0.989 | locus YDR318W, strain mcm21, hits give low values 0.982 | locus YDR334W, strain swr1, hits give low values 0.974 | locus YDR335W, strain msn5, hits give low values 1 | locus YDR363W, strain ESC2, hits give low values 1.05 | locus YDR388W, hits give low values 1 | locus YDR392W, strain spt3, hits give low values 0.928 | locus YDR502C, strain sam2, hits give low values 0.993 | locus YEL003W, strain gim4, hits give low values 1 | locus YEL037C, strain rad23, hits give low values 0.989 | locus YEL061C, strain CIN8 (second series), hits give low values 0.98 | locus YEL061C, strain CIN8, hits give low values 0.995 | locus YER002W, strain NOP16, hits give low values 0.991 | locus YER015W, strain faa2, hits give low values 0.988 | locus YER016W, strain bim1, hits give low values 0.999 | locus YER110C, hits give low values 0.973 | locus YER111C, strain swi4, hits give low values 0.978 | locus YER155C, strain BEM2 (second series), hits give low values 1 | locus YER155C, strain BEM2, hits give low values 1 | locus YER167W, strain BCK2, hits give low values 0.995 | locus YFR010W, strain ubp6, hits give low values 0.992 | locus YGL078C, strain dbp3, hits give low values 0.969 | locus YGL086W, strain mad1, hits give low values 1.01 | locus YGL167C, strain pmr1, hits give low values 0.991 | locus YGL173C, strain kem1, hits give low values 1 | locus YGL227W, strain vid30, hits give low values 0.995 | locus YGL240W, strain doc1, hits give low values 1.01 | locus YGL248W, strain PDE1, hits give low values 1 | locus YGL253W, strain hxk2, hits give low values 0.974 | locus YGR135W, strain pre9, hits give low values 0.949 | locus YGR229C, strain SMI1, hits give low values 1.03 | locus YGR252W, strain gcn5, hits give low values 0.963 | locus YHR013C, strain ard1, hits give low values 0.961 | locus YHR027C, strain rpn1, hits give low values 1.02 | locus YHR030C, strain SLT2, hits give low values 1.01 and 0.952 | locus YHR079C, strain IRE1 (second series), hits give low values 0.988 | locus YHR079C, strain IRE1, hits give low values 0.964 | locus YHR094C, strain hxt1, hits give low values 1 | locus YHR129C, strain ARP1, hits give low values 1 | locus YHR142W, strain chs7, hits give low values 0.967 | locus YHR200W, strain rpn10, hits give low values 0.985 | locus YIL066C, strain RNR3, hits give low values 0.997 | locus YIL073C, strain SPO22, hits give low values 0.938 | locus YIL125W, strain kgd1, hits give low values 1.01 | locus YIR030C, strain dcg1, hits give low values 0.978 | locus YJL092W, strain hpr5, hits give low values 0.988 | locus YJL095W, strain BCK1 (second series), hits give low values 0.994 | locus YJL095W, strain BCK1, hits give low values 0.986 and 0.963 | locus YJL115W, strain asf1, hits give low values 0.977 | locus YJL129C, strain trk1, hits give low values 0.983 | locus YJL134W, strain LCB3, hits give low values 1.01 | locus YJL154C, strain vps35, hits give low values 1.02 | locus YJL164C, strain tpk1, hits give low values 0.993 | locus YJL166W, strain qcr8, hits give low values 0.974 | locus YJL168C, strain set2, hits give low values 0.999 | locus YJL187C, strain SWE1 (second series), hits give low values 0.995 | locus YJL187C, strain SWE1, hits give low values 0.987
